# Assay results taken from PubChem BioAssay AID836 (Columbia University Molecular Screening Center, 2007).
# In all, about 91,000 compounds went through this assay and about 160 (0.18%) were called active. The full list was thinned out, with actives kept by preference. Unmarked numbers belong to inactive results.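 Rule for the calls: active = inhibition above the batch mean plus 3 SD and confirmed as a hit by visual image inspection (cut at about 30% in these data, passing the limit was not always enough); inconclusive = above the inhibition threshold but rejected on visual inspection; inactive = the rest.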
# Test: modifiers of F-actin cytoskeleton organization, primary screen, imaging, HUVEC, phalloidin staining, high-content imaging (AID 836)
# Settings: HUVEC TNFa F-actin phalloidin imaging, at 2 µM, stronger effect = higher value
row,SMILES,inhibition
1,Cc1ccc(-c2nnc(-n3nnc4ccccc43)c3ccccc23)cc1,-2%
2,C=CCOc1c2ccc(C(=O)N(CC)c3ccc(OC)cc3)cc2nn1C,12.9%
3,Cc1ccc(C)c(NC(=O)C2Cc3ccccc3CN2C(=O)OCc2ccccc2)c1 (stereo unspecified),26.6%
4,O=C(NC1CCN(C(=S)NCc2ccco2)CC1)c1ccc(F)cc1,9.8%
5,COc1ccc(Oc2c(Cl)cnn(-c3ccccc3)c2=O)cc1,-7.9%
6,CCOC(=O)CSc1ncc(-c2cccc(Cl)c2)cn1,-17.9%
7,COc1ccc(Nc2nc(-c3ccccc3)cs2)cc1,11.3%
8,CCCCNC(=O)CCn1c(=S)[nH]c2cc3c(cc2c1=O)OCO3,-16.1%
9,Cn1c2ccccc2n2c(=O)c(=O)n(CC(=O)c3ccc(F)cc3)nc12,-17.3%
10,N#C/C(=C1/CCCN1)c1ccccn1,-5.5%
11,CCOC(=O)Cn1c(SC)nc2sc3c(c2c1=O)CC(C)(C)OC3,81.7% (active)
12,O=C(CCc1ccc(S(=O)(=O)NC2CCCCC2)cc1)NCc1ccccc1,-16.8%
13,N#CC1=C(N)N(c2ccc(F)cc2)C(=O)C1,-25.3%
14,O=C(Nc1nc(-c2ccncc2)cs1)C1COc2ccccc2O1 (stereo unspecified),55.6% (active)
15,COc1cc(C2C(C(=O)OCCC#N)=C(C)NC3=C2S(=O)(=O)c2ccccc23)cc(OC)c1OC (stereo unspecified),-21.9%
16,O=C(/C=C/c1cc2c(cc1Br)OCO2)NCc1ccc(Cl)cc1,7.8%
17,CCOC(=O)c1nn(-c2cccc(C)c2)cc1C(=O)c1ccccc1,5.4%
18,Cc1ccc(S(=O)(=O)N(CC(=O)NCCSC2CCCCC2)c2ccccc2F)cc1,1.5%
19,Cc1nc(NC2=NC(C(=O)Nc3ccc(Cl)cc3)CC(=O)N2)nc2ccccc12 (stereo unspecified),7.9%
20,C=CCOc1cccc(CNn2cn[nH]c2=S)c1,0.7%
21,O=C1COc2ccc(NC(=O)N3CCN(c4ccc(F)cc4)CC3)cc2N1,-1.9%
22,O=C1c2ccccc2C(=O)N1CC1c2ccccc2CCN1S(=O)(=O)c1ccccc1 (stereo unspecified),24.7%
23,CCC1(C)Cc2c(sc3nc4n(c(=O)c23)CCCS4)CO1 (stereo unspecified),-10.6%
24,Cc1ccccc1NC(=O)c1ccccc1NS(=O)(=O)c1cccc2cccnc12,-7.4%

row,SMILES,inhibition
1,CC(Oc1ccc(F)cc1F)C(=O)/C=C/N(C)C (stereo unspecified),-4.4%
2,O=C(/C=C/c1ccccc1)N/C(=C/c1ccccc1)C(=O)Nc1ccccc1O,-50.9%
3,O=C(Nc1ncc2c(n1)CC(c1ccco1)CC2=O)c1ccc(Cl)cc1 (stereo unspecified),100% (active)
4,Cc1occc1C(=O)NNC(=S)NCC(C)C,-20.3%
5,CCCSc1nsc(N)n1,8.5%
6,Cc1ccc2nc(Nc3ccccc3O)nc(-c3ccccc3)c2c1,-0.7%
7,C=CCNC(=O)c1sc(SC)cc1-c1ccc(Cl)cc1,7.4%
8,O=C(c1ccccc1)c1cc(-c2ccccn2)c(N2CCOCC2)s1,-8.8%
9,Cc1ccccc1OCc1nnc(SCC(=O)N2c3ccccc3Sc3ccc(Cl)cc32)o1,-79.4%
10,Cc1ccc(OCC(=O)Nc2cccc3c2CCCC3)cc1C,-5.6%
11,O=c1c2ccccc2nc2n1C(CSc1ccc(Cl)cc1)CN2 (stereo unspecified),-15.2%
12,COc1cc(C2CC(=O)c3cnc(NC(C)=O)nc3C2)cc(OC)c1OC (stereo unspecified),-1.6%
13,O=C(CSc1ccccc1)Nc1ccc(NC(=O)c2ccco2)cc1,20.5%
14,O=C(COc1ccc(Br)cc1F)NC1CCN(Cc2ccccc2)CC1,-0.2%
15,O=C(Cc1ccccc1)N/N=C/c1ccc(Cl)cc1Cl,0.1%
16,COCCCNC(NC(=O)c1ccc(C)cc1)C(Cl)(Cl)Cl (stereo unspecified),-4.7%
17,Cc1ccc(-c2nnc(C)c(N3CC(C)OC(C)C3)n2)cc1 (stereo unspecified),9.5%
18,O=c1oc2c(Cl)cc(Cl)cc2cc1-c1nnc(Nc2ccccc2F)s1,5%
19,COc1cccc(C(=O)NNC(=O)c2ccccc2Br)c1,-16.2%
20,NC(=O)C1(N2CCCCC2)CCN(C(=S)Nc2ccc(Cl)cc2)CC1,-20.4%
21,CC1CC(C)CN(S(=O)(=O)c2cccc(C(=O)N3C(=O)c4cccc(N)c4C3=O)c2)C1 (stereo unspecified),-15.2%
22,O=C1CCCC2=C1C(c1ccccc1)n1c(s/c(=C/c3cccc(F)c3)c1=O)=N2 (stereo unspecified),0.6%
23,CC1=NN(C(=O)Cc2ccc(C)cc2)C(O)(c2cccnc2)C1 (stereo unspecified),5.3%
24,O=C(NC1CCc2ccccc21)C12CN(Cc3ccccc3)CC1C(c1cccc([N+](=O)[O-])c1)=NO2 (stereo unspecified),11.9%

row,SMILES,inhibition
1,Cc1c(CCO)c(=O)[nH]n1C(=O)c1c(F)cccc1F,14.6%
2,Cc1c(C(=O)NCc2ccccc2)cnn1-c1ccccc1,-6.2%
3,CSc1ccccc1-c1nnc(-c2ccc(Cl)cc2)o1,-9.7%
4,O=C(Nc1ccc(-n2ccnc2P(=O)(O)c2ccccc2)cc1)c1ccccc1Br,-15.1%
5,Cc1ccc(N2CCN(C3=NC(=O)/C(=C\c4cccs4)S3)CC2)cc1,24.1%
6,CCCc1ccc(-c2c(C)sc(NC(=O)c3ccnn3C)c2C#N)cc1,10%
7,Cc1nc(C)c(C(=O)N(c2ccc(C)c(C)c2)C(C(=O)NCc2ccco2)c2ccccc2)s1 (stereo unspecified),29.1%
8,c1ccc2c(C[n+]3csc4ccccc43)cccc2c1,1.4%
9,CCN(CC)C(=O)CSC1c2ccccc2C(=O)N1c1ccccc1 (stereo unspecified),-35.9%
10,Cc1ccc(NC(=S)Nc2ncccc2C)c(C)c1,-17.2%
11,c1ccc(C2CCC(N3CCC(N4CCCCC4)CC3)CC2)cc1 (stereo unspecified),26.6%
12,Nc1c(-c2cccc(Cl)c2)cnn1-c1cccc([N+](=O)[O-])c1,14.9%
13,CCCCOC(=O)Nc1sc2nc(C)cc(C)c2c1-n1cccc1,14.1%
14,COc1ccc(C(=S)Nc2ccccc2)cc1,2.8%
15,O=C(NN1C(=O)C2C3C=CC(C4CC34)C2C1=O)c1ccc(Cl)cc1 (stereo unspecified),-3.8%
16,O=C(CCCN1C(=O)c2cccc3cccc(c23)C1=O)N1CCN(Cc2ccc3c(c2)OCO3)CC1,21%
17,N#C/C(=C(/O)COc1cccc2ccccc12)c1nc2ccccc2[nH]1,-7.4%
18,COc1ccc(O)c(C(=O)c2cnc3onc(C(C)C)c3c2)c1,0.9%
19,COc1cc(/C=C(/NC(=O)c2ccccc2)C(=O)Nc2cccc(O)c2)c([N+](=O)[O-])cc1OC,7.4%
20,COc1ccc(CN(C(=O)CSc2nnc(-c3ccc(OC)c(OC)c3)o2)c2ccc(F)cc2)cc1,15.5%
21,Cc1cccc(NC(=O)c2ccc(OCC(=O)NCc3ccccc3)cc2)c1C,4.9%
22,Cc1ccc(-c2nc3ccccc3[nH]2)cc1NC(=O)c1sc2ccccc2c1Cl,-19%
23,Cc1cccc(N(CC(=O)Nc2ccc(-c3nc4ccc(C)cc4s3)cc2)S(C)(=O)=O)c1,29.8%
24,CCCNC(=S)NC1CC2CCCC(C1)N2CC(C)C (stereo unspecified),14.2%

row,SMILES,inhibition
1,COc1ccc(CCN(C(=O)COc2ccccc2)c2nc(-c3ccccc3)cs2)cc1OC,-22.5%
2,Cn1sc(NC(=O)c2ccccc2)nc1=O,-7.1%
3,COC(=O)C(C)Oc1ccc2c(-c3cccc([N+](=O)[O-])c3)cc(=O)oc2c1 (stereo unspecified),19.5%
4,CC(=O)N1Cc2ccccc2CC1C(=O)O (stereo unspecified),-11.9%
5,CSc1ccc(C#N)cc1NC(=O)c1cccc(Cl)c1,3.3%
6,O=C1c2oc3ccc(Br)cc3c(=O)c2C(c2cccc(F)c2)N1CCO (stereo unspecified),7.4%
7,CCOc1ccc(-c2c(C)n([O-])c3c([n+]2=O)CCCC3)cc1,-18.2%
8,O=C(O)c1ccccc1NC(=S)NC(NC(=O)c1ccccc1[N+](=O)[O-])C(Cl)(Cl)Cl (stereo unspecified),-20.2%
9,CC1CCc2c(c3ccccc3[nH]c2=O)O1 (stereo unspecified),3%
10,O=C(Nc1cccc2ncccc12)C(Cl)(Cl)Cl,17.1%
11,COc1ccccc1OCCNc1cc(N2CCOCC2)ccc1[N+](=O)[O-],5.1%
12,CC(CNc1ccc([N+](=O)[O-])cc1)NC(=O)c1ccccc1Br (stereo unspecified),-6.1%
13,COc1ccc(Cl)cc1NC(=O)CN(C)C(=O)CNC(=O)C12CC3CC(CC(C3)C1)C2,16%
14,O=C(CNC(=O)c1ccccc1)NCC(=O)OCc1ccc(Cl)cc1,-29.4%
15,O=C(Nc1cc(C(F)(F)F)ccc1Cl)c1cc2nc3c(c(C(F)(F)F)n2n1)CCCC3,0.6%
16,CC(C)C(C)NC(=O)COc1ncnc2ccccc12 (stereo unspecified),2.1%
17,O=C(CSc1ccc(/C=N/NC(=O)c2cccc(F)c2)o1)Nc1ccccc1,1.1%
18,COc1ccc(C(=O)c2c(C)oc3cc([N+](=O)[O-])c(O)c([N+](=O)[O-])c23)cc1,3.1%
19,CC(C)c1ccc(NC(=O)CCN2C(=O)c3ccc([N+](=O)[O-])cc3C2=O)cc1,-2%
20,N=c1oc2ccccc2cc1C(=O)N/N=C/c1ccccc1,-3.7%
21,COc1ccc(-c2csc3nc(-c4ccccc4F)oc(=O)c23)cc1OC,-3.2%
22,COc1ccccc1NC(=O)c1ccc2nc(N3C(=O)CCC3=O)sc2c1,19.2%
23,COC(=O)c1ccc(C2C(Oc3ccccc3C)C(=O)N2CCc2ccc(OC)c(OC)c2)cc1 (stereo unspecified),3.1%
24,Cc1nn(-c2ccccc2)c(Cl)c1C(=O)Nc1ccccc1,-7.8%
